# Inconclusive results are not listed. Values without a mark were called inactive.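 How the source made its calls: active means compounds whose dose-response curve shows a full or clear partial loss of cell viability, called from curve shape rather than a numeric limit; inconclusive means weak partial curves or an effect only at the top dose; inactive means no dose-dependent loss of viability.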
# Test: Cell Viability - Hek293 (AID 427);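 further: cells exposed to compound for 40 hours at 37 °C before reading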
# Settings: qHTS
# Description: NIH Chemical Genomics Center [NCGC]
# NIH Molecular Libraries Screening Centers Network [MLSCN]
# National Institutes of Environmental Health Sciences [NIEHS]
# National Toxicology Program [NTP]
# We have developed a 1536-well cell-based assay for quantitative high throughput screening (qHTS) against a number of cell lines to determine in vitro cytotoxicity of small molecules. This particular assay uses the Hek 293 cell line which is derived from human embryonic kidney cells (transformed with adenovirus).
# NCGC Assay Protocol Summary:
# The CellTiter-Glo luminescent cell viability assay (Promega) is a homogeneous method to measure the number of viable cells in culture. The end point readout of this assay is based on quantitation of intracellular ATP, an indicator of metabolic activity, using the luciferase reaction. Luciferase catalyzes the oxidation of beetle Luciferin to oxyluciferin and light in the presence of ATP. The luminescent signal is proportional to amount of ATP present.
# Using the CellTiter-Glo luminescent cell viability assay, the amount of cellular ATP was measured in the Hek293 cell line with complete culture medium following compound treatment for 40 hours. The assay was performed in opaque white Kalypsys 1536-well plates. In the screen, tamoxifen and doxorubicin were used as positive controls. Library compounds were measured for their ability to cause acute toxicity in the cell line, as reflected by a decrease in intracellular ATP levels, in a concentration-dependent manner. Data were normalized to the controls for basal activity (DMSO only) and 100% inhibition (100 uM tamoxifen). AC50 values were determined from concentration-response data modeled with the standard Hill equation.
# qHTS protocol fo CellTiter Glo Hek 293 cellular assay
# [Step] [Parameter] [Value] [Description]
# 2. Time; 5 hr; 37 °C incubation
# 4. Controls; 23 nL; Tamoxifen 0.34 uM to 100 uM & Doxorubicin 0.02 nM to 100 uM
# 5. Time; 40 hr; 37 °C incubation
# 6. Reagent; 5 uL; CellTiter Glo reagent
# 7. Time; 20 min; Room Temperature
# 8. Detection; Luminescence; Viewlux plate reader
# Keywords: cell viability, cytotoxicity, Hek293 cell line, luminescence, NTPHTS, NTPHTS_NCGC, NIEHS, EPA, DSSTox, MLSMR, MLSCN, NIH Roadmap, qHTS, NCGC
# Potency means the concentration at half of the fitted maximal effect.
row,Structure (SMILES),Potency [µM]
1,Clc1nc(Cl)nc(Nc2ccccc2Cl)n1,> 92
2,COc1ccc(N)cc1,> 92
3,ClCBr,> 92
4,O=C=NC1CCCCC1,> 92
5,O=C(O)COc1ccc(Cl)cc1Cl,> 92
6,Cc1cccc(C#N)c1,> 92
7,Clc1cc(Cl)c(-c2cc(Cl)c(Cl)cc2Cl)cc1Cl,> 92
8,Brc1ccccc1,> 92
9,ClC(Cl)=C(Cl)Cl,> 92
10,ClC(Cl)=C(c1ccc(Cl)cc1)c1ccc(Cl)cc1,> 92
11,Clc1ccc2ccccc2c1,> 92
12,CCCOC(=O)c1ccccc1C(=O)OCCC,> 92
13,O=[N+]([O-])c1ccc(Cl)c(Cl)c1,> 92
14,CC(=O)[O-].CC(=O)[O-].O.O.O.[Pb+2],> 92
15,Clc1cccc(C(Cl)(Cl)Cl)n1,> 92
16,CC(O)CCl (stereo not given),> 92
17,C=CCc1ccc(OC)cc1,> 92
18,S=C=Nc1cccc2ccccc12,> 92
19,C[C@]12CC[C@H]3[C@@H](CCC4=CC(=O)CC[C@@]43C)[C@@H]1CC[C@@H]2O,> 92
20,CCCCCCCC(=O)Cl,> 92

row,Structure (SMILES),Potency [µM]
1,C=CCOC(=O)c1ccccc1N,> 92
2,CCCSC(=O)Cl,> 92
3,Nc1ccc(Br)cc1,> 92
4,CCOP(=S)(OCC)Oc1ccc([N+](=O)[O-])cc1,> 92
5,C=CCOC(C)=O,> 92
6,Oc1ccc(Cl)cc1Cl,> 92
7,CC(C)(C)OO,> 92
8,c1ccc(-c2ccccc2)cc1,> 92
9,O=NN(CCO)CCO,> 92
10,CNC(=O)O/N=C/C(C)(C)SC,> 92
11,N#CCCCl,> 92
12,CC(C)(C)OOC(C)(C)C,> 92
13,CCCC(=O)Cl,> 92
14,Clc1nc(Cl)nc(Cl)n1,> 92
15,COc1ccc(C=O)cc1OC,> 92
16,C/C=C/c1ccc2c(c1)OCO2,> 92
17,Nc1c(Cl)c(Cl)nc(C(=O)O)c1Cl,> 92
18,c1ccc2c(c1)CCCC2,> 92
19,C=C(Cl)Cl,> 92
20,CCOP(=S)(OCC)SCSC(C)(C)C,> 92
